{"source": "PubChem BioAssay (NCI)", "note": "About 83,000 compounds went through this panel and 20% of them were active in at least one assay; those are over-represented in the sample as a whole.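 Each cell line was grown in a 96-well plate and treated with one concentration of compound for 48 hours. Values below 10 were considered active.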 Values without a mark were called inactive. Activity calls are given as the source filed them.", "data": [{"tested_on": "A549/ATCC NSCLC", "experiment": "NCI-60 one-dose screen, 48 h (100 = growth as untreated, 0 = no growth, -100 = all killed)", "conditions": "10 µM unless noted", "values": [{"compound": "O=S(=O)(NCCCNc1cc(-c2cn(-c3ccccc3)nc2-c2cccc(O)c2)ccn1)c1cccc2ccccc12", "growth": "35.8%"}, {"compound": "O=C(NCCCN1CCN(CCCNC(=O)C2CCCCC2)CC1)C1CCCCC1", "growth": "101%"}, {"compound": "CCN(Cc1ccc(CN(CC)C(=O)C(Cl)(Cl)Cl)cc1)C(=O)C(Cl)(Cl)Cl", "growth": "79.2%"}, {"compound": "CCOC(=O)CC(C#N)(CC(=O)OCC)C(=O)OCC", "growth": "84.6%"}, {"compound": "COc1ncc(-c2ccc3ncnc(Nc4cccc(Cl)c4)c3c2)cc1NS(=O)(=O)C1CC1", "growth": "26.3%"}, {"compound": "Cc1cc(C)c(S(=O)(=O)N2CCN(c3cc4c(cc3F)c(=O)c(C(=O)O)cn4C3CC3)CC2)c(C)c1", "growth": "20.3%"}, {"compound": "COc1ccc(/C=C/C(=O)OCC(=O)NNC(=O)c2ccccc2)cc1OC", "growth": "99.2%"}, {"compound": "O=C1c2ccccc2C(=O)c2c1oc1oc3c(c(=O)c21)c(=O)n(-c1ccccc1)c1ccccc31", "growth": "37.7%"}, {"compound": "O=C(Nc1ccc(Cl)cc1)c1cc(-c2ccc(F)cc2)c2sc(=O)[nH]c2n1", "growth": "12.2%"}, {"compound": "CC(C)(C)c1ccc(S(=O)(=O)Oc2ccc3c4c(c(=O)oc3c2)CCCCC4)cc1", "growth": "59.3%"}, {"compound": "CCN(CC)CCSc1c2ccc(Cl)cc2nc2ccc(OC)cc12", "growth": "74%"}, {"compound": "Cc1ccc(OCCn2c(C)nn(-c3ccc(Cl)cc3)c2=O)cc1", "growth": "100%"}, {"compound": "O=C(CN1CCN(c2cc3c(cc2F)c(=O)c(C(=O)O)cn3C2CC2)CC1)Nc1ccc(C(=O)/C=C/c2ccc(Cl)cc2)cc1", "growth": "97.6%"}, {"compound": "CCC(c1ccc(OC)cc1)C(CC)c1ccc(OCC[N+](C)(C)C)cc1", "note": "(centres undefined)", "growth": "74.3%"}, {"compound": "O=C(C[N+](=O)[O-])c1ccc(Cl)cc1", "growth": "106%"}, {"compound": "O=C(CCC(=O)OC1CCCC1)OC1CCCC1", "growth": "91.4%"}, {"compound": "CCOC(=O)c1ccccc1NC(c1ccccc1)c1ccc2cccnc2c1O", "note": "(centres undefined)", "growth": "21.6%"}, {"compound": "C/C(=C\\c1csc(C)n1)[C@@H]1C[C@@H]2O[C@]2(C)CCC[C@H](C)[C@H](O)[C@@H](C)C(=O)C(C)(C)[C@@H](O)CC(=O)N1", "growth": "-79.8% (active)"}, {"compound": "COc1ccc(C2CC(c3cccs3)=NN2c2ccc(S(=O)(=O)NC(=O)Nc3ccc(C)cc3)cc2)cc1", "note": "(centres undefined)", "growth": "102%"}, {"compound": "CCSc1nnc(NC(=O)COc2ccc(Cl)cc2C)s1", "growth": "104%"}, {"compound": "COc1cc(CNC(=O)CSc2nc3ccccc3c(=O)n2Cc2cc(OC)c(OC)c(OC)c2)cc(OC)c1OC", "growth": "97%"}, {"compound": "COc1ccc(NC(=S)/N=c2\\oc3c(OC)cccc3cc2-c2cc3ccccc3[nH]2)cc1", "growth": "85.2%"}, {"compound": "COc1ccc(C2=CC(c3ccc(Oc4ccnc5cc(Cl)ccc45)c(OC)c3)c3c(nc(OC)[nH]c3=O)N2)cc1", "note": "(centres undefined)", "growth": "65.5%"}, {"compound": "CCN(C(=O)c1cc2ncccc2[nH]1)[C@H]1CCC[C@@H](NCc2cccc(F)c2)C1", "growth": "102%"}, {"compound": "COc1ccc(/C=C/C(=O)/C=C/c2cc3ccc(Cl)cc3[nH]c2=O)cc1", "growth": "93.1%"}, {"compound": "CCc1c(C(=O)Nc2ccc3ccccc3c2)[nH]c(C)c1C(C)=O", "growth": "89.6%"}, {"compound": "Cc1cnc(NC(=O)C(Cc2ccccc2)NC(=O)c2ccccc2)s1", "note": "(centres undefined)", "growth": "90.7%"}, {"compound": "O=C1Nc2ccc(Br)cc2C1=N/C=c1\\[nH]c(=O)/c(=C/c2ccc(Cl)cc2)s1", "growth": "85.3%"}, {"compound": "CC/C(=C(\\c1ccc(O)cc1)c1ccc(OCCN(C)CCN(C)C(=O)CCC(=O)c2c(C)[nH]c(/C=C3\\N=C(c4ccc[nH]4)C=C3OC)c2C)cc1)c1ccccc1", "growth": "76.4%"}]}]}
